The values below come from PubChem BioAssay (NCI).

This is part of a sample that, as a whole, favours compounds with a hit. Of some 79,000 tested, about 15% had one in any assay. Unmarked numbers belong to inactive results. Active and inactive are the calls of the source. Rule as the data show it: active = growth inhibition above about 70%; inactive = the rest.

Assay [1] is described as follows: NCI Yeast Anticancer Drug Screen. Data for the rad50 strain (AID 155).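 Also: 0% = growth of vehicle-only cultures of the same strain.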 The following applies: S. cerevisiae rad50 strain growth inhibition; at 50.0 µM; stronger effect = higher value. A digest of the protocol: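 Cells are treated with compound, grown, and their growth is then scored against vehicle-only cultures of the same repair-deficient yeast strain.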
Assay [2] is described as follows: NCI Yeast Anticancer Drug Screen. Data for the mec2-1 strain (AID 157). The following applies: S. cerevisiae mec2-1 strain, at 50.0 µM, stronger effect = higher value. The essentials: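 mec2-1 yeast strain, carrying an alteration in DNA damage repair or cell cycle control, was exposed to compounds; growth inhibition was measured relative to vehicle-treated controls.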
Assay [3] in a line: NCI Yeast Anticancer Drug Screen. Data for the sgs1 mgt1 strain (AID 161).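 Also: 0% = growth of cultures given vehicle only.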 The following applies: S. cerevisiae sgs1 mgt1 strain, at 50.0 µM, stronger effect = higher value. The essentials:
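Compounds are added to genetically altered yeast, and growth is compared with cultures given vehicle alone to give percent inhibition.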

Assay [4] is described as follows: NCI Yeast Anticancer Drug Screen. Data for the cln2 rad14 strain (AID 165).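 Also: 0% = growth equal to vehicle treated cultures.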 Conditions: S. cerevisiae cln2 rad14 strain, at 50.0 µM, stronger effect = higher value. A digest of the protocol: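 Yeast carrying cln2 and rad14 alterations (cell cycle control and DNA damage repair) were exposed to compounds. Growth inhibition was measured against vehicle-treated controls.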
Assay [5] can be described thus: NCI Yeast Anticancer Drug Screen. Data for the bub3 strain (AID 167). Conditions: S. cerevisiae bub3 mutant strain, at 50.0 µM, stronger effect = higher value. The essentials:
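Part of a panel of yeast mutants defective in DNA damage repair or cell cycle regulation. Each strain is grown with compound, and inhibition is calculated relative to solvent-treated cultures.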

Assay [6] in a line: NCI Yeast Anticancer Drug Screen. Data for the mlh1 rad18 strain (AID 175). Conditions: S. cerevisiae mlh1 rad18 strain growth inhibition; at 50.0 µM; stronger effect = higher value. A digest of the protocol: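 Growth inhibition of the yeast strain was measured after compound exposure and expressed relative to vehicle-treated controls. The strain carries defined defects in DNA damage repair.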

With `CCOC(=O)c1cc(C)nc(Cl)c1C#N`, the growth inhibition was 6.3% in assay [1]; 12.8% in assay [2]; 7.9% in assay [3]; 13.7% in assay [4]; 21.1% in assay [5]; 12.4% in assay [6].

For the compound `C=CCOC(=O)c1cccc(C(=O)OCC=C)c1`, the growth inhibition in assay [1] was 12.6%; in assay [2], 23.4%; in assay [3], 40.2%; in assay [4], 19.1%; in assay [5], 34.5%; in assay [6], 33.8%.

With `NC(=O)C1C(=O)NC(=O)C1=O` (stereo unspecified), the growth inhibition was -21.5% in assay [1]; -17.9% in assay [2]; -8.75% in assay [3]; -7.7% in assay [4]; -9.75% in assay [5]; -22.4% in assay [6].

`Brc1ncccn1`: the growth inhibition in assay [1] was 23.8%; in assay [2] it was -16.9%; in assay [3], 0.65%; in assay [4], 17.9%; in assay [5], 7.75%; in assay [6] it was 14.8%.

For the compound `COc1cc(NC(=O)Nc2cccc(C(C)=O)c2)c(OC)cc1Cl`, the growth inhibition in assay [1] was -10.5%; in assay [2], 11%; in assay [3], 0.75%; in assay [4], -14.4%; in assay [5], 6.35%; in assay [6] it was -9.15%.

For `CCSCCC(Nc1ncnc2nc[nH]c12)C(=O)O` (stereo unspecified), the growth inhibition is -17.8% in assay [1]; 8.75% in assay [2]; -5.65% in assay [3]; -17% in assay [4]; -4.8% in assay [5]; -19.4% in assay [6].

For the compound `O=C1c2ccccc2CCC12OC2c1ccccn1` (stereo unspecified), the growth inhibition was 67.8% in assay [1]; 78.5% (active) in assay [2]; 55% in assay [3]; -6% in assay [4]; 89.9% (active) in assay [5]; 84.2% (active) in assay [6].

As for `COc1cccc2c1CC/C(=C\c1ccccn1)C2=O`, the growth inhibition in assay [1] is 98.5% (active); in assay [2], 99.1% (active); in assay [3], 98.9% (active); in assay [4], 97.8% (active); in assay [5] it was 98.8% (active); in assay [6] it was 99.2% (active).

Turning to `CCC(C)C(NCc1ccccc1)C(=O)O` (stereo unspecified), the growth inhibition in assay [1] is -8.75%; in assay [2] it was 7.5%; in assay [3], 26.9%; in assay [4], -13.2%; in assay [5] it was -18.4%; in assay [6], -8.25%.

For the compound `COc1ccc2c(c1OC)CN1CCc3cc4c(cc3C1=C2)OCO4`, the growth inhibition was 15.9% in assay [1]; -3.95% in assay [2]; -9.95% in assay [3]; 2.35% in assay [4]; 8.15% in assay [5]; 12.9% in assay [6].

With `Nc1nc(Br)nc2ncn(C3CC(O)C(CO)O3)c12` (stereo unspecified), the growth inhibition was 20.1% in assay [1]; 3.8% in assay [2]; 18.3% in assay [3]; -2.25% in assay [4]; -0.85% in assay [5]; -4.9% in assay [6].

Consider `CCCCCCCCSc1nc(Nc2cc(C(C)(C)C)c(O)c(C(C)(C)C)c2)nc(SCCCCCCCC)n1`, for which the growth inhibition in assay [1] was 41.6%; in assay [2] it was 1.95%; in assay [3], 13.1%; in assay [4], 34.1%; in assay [5] it was -0.9%; in assay [6], 28.4%.

With `Nc1cc(=O)c2n[nH]nc2[nH]1`, the growth inhibition is -29.9% in assay [1]; 0.7% in assay [2]; -17.1% in assay [3]; -21.6% in assay [4]; -14.3% in assay [5]; -16.9% in assay [6].

Take `C=C1CC(OC(=O)c2ccc([N+](=O)[O-])cc2)C1`: the growth inhibition in assay [1] is 1.5%; in assay [2], -16.6%; in assay [3] it was -16.5%; in assay [4], -8.65%; in assay [5], 3.7%; in assay [6], -8.5%.

For `COC(=O)C1(O)CC(=O)CCC1c1ccc(OC)cc1` (stereo unspecified), the growth inhibition in assay [1] is 9.75%; in assay [2], -1.35%; in assay [3], -14.8%; in assay [4], -10.3%; in assay [5], -38%; in assay [6], -17.1%.

In the case of `CCCCCCCCCCCC(=O)N(CCCCCCCCCCC(=O)O)CC(O)C(O)C(OC1OC(CO)C(O)C(O)C1O)C(O)CO` (stereo unspecified), the growth inhibition is 65.3% in assay [1]; 12.8% in assay [2]; 85.8% (active) in assay [3]; 32.2% in assay [4]; 86.3% (active) in assay [5]; 20.3% in assay [6].

On to `Cc1nc(-c2nc(C)c(C(=O)NNC(=O)C[n+]3ccccc3)s2)sc1C(=O)NNC(=O)C[n+]1ccccc1`, for which the growth inhibition was 21.9% in assay [1]; 10.6% in assay [2]; 52% in assay [3]; -20.9% in assay [4]; 0.2% in assay [5]; 14.4% in assay [6].

For `CCCCC(/C=C\C(=O)O)CC` (stereo unspecified), the growth inhibition in assay [1] is 29.7%; in assay [2], -6.1%; in assay [3] it was -11.8%; in assay [4], 5.05%; in assay [5], 5.75%; in assay [6], 14.4%.

For the compound `CC(O)CN(CC(C)O)c1ccc2c(c1)Cc1ccccc1-2` (stereo unspecified), the growth inhibition in assay [1] is -13.2%; in assay [2], -13.3%; in assay [3] it was 13.8%; in assay [4] it was -20.8%; in assay [5], 36%; in assay [6] it was -4.6%.

For `Cc1cc(COCCN(C)C)on1`, the growth inhibition was -3.5% in assay [1]; 14.2% in assay [2]; 14.9% in assay [3]; -3.95% in assay [4]; 11.8% in assay [5]; 4.35% in assay [6].

As to `CC1=C(C)Cc2c(-c3ccccc3)oc(-c3ccccc3)c2C1`, the growth inhibition in assay [1] is -13.3%; in assay [2] it was -12.4%; in assay [3], 0.7%; in assay [4] it was 25.8%; in assay [5] it was -7.95%; in assay [6], -16.4%.
